Compounds without any hit were thinned out: in the full panel of roughly 83,000, 20% have a hit.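 Compound tested at a single concentration for 48 hours in 96-well plates; a percent growth value below 10 was scored as active.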 Activity calls are given as the source filed them.

In this test the test system is HOP-92 NSCLC. In words: NCI-60 one-dose screen, 48 h (100 = growth as untreated, 0 = no growth, -100 = all killed). The note with it: 10 µM unless noted.
With `COc1cc(C2CC(c3cc(OC)c(OC)c(OC)c3)=NN2C(C)=O)ccc1OCc1ccccc1` (stereo not drawn), the growth was -4.8% (active).
Then `Cc1cc(N=C2NC(=O)CS2)n[nH]1`, with 115% (inactive).
Consider `C=C1CC[C@@H]2[C@]3(C)COC(c4cn[nH]c4-c4ccc(OC)cc4)O[C@@H]3CC[C@@]2(C)[C@@H]1C/C=C1/C(=O)OCC1O` (stereo partly drawn), for which the growth is -34.5% (active).
Turning to `COc1cc2c(c(OC)c1OC)C(=O)CC(c1cccc(NC(=O)c3cc(N)ccc3Cl)c1)O2` (stereo not drawn), the growth was 69.5% (inactive).
With `O=C(N=Nc1c(O)[nH]c2ccc(Cl)cc12)c1ccc2nc(-c3ccccc3)[nH]c2c1`, the growth is 77% (inactive).
As for `CNC(=O)c1cc(Oc2ccc3nc(NC(=O)Nc4cccc(OC(F)(F)F)c4)sc3c2)ccn1`, the growth is -63% (active).
As to `COc1cc2c(c(OC)c1OC)C(=O)CC(c1cccc(NC(=O)c3cc([N+](=O)[O-])ccc3Cl)c1)O2` (stereo not drawn), the growth was 36.3% (inactive).
Then `COc1ccc(C2=NN(C(C)=O)C(c3ccc(OCc4ccc(Cl)cc4)c(OC)c3)C2)cc1OC` (stereo not drawn), with 37.1% (inactive).
With `COc1ccc2cc([C@H](C)C(=O)N/N=C/c3ccc(Br)cc3)ccc2c1` the figure was 103% (inactive).
Regarding `CCCCCCCCc1ccc(C(=O)Nc2ccc(C)cc2C(=O)O)cc1C`, the growth is 99% (inactive).
With `CSc1ccccc1NC(=O)c1ccc2nn(/C(C#N)=C/c3ccccn3)nc2c1` the figure was -23.8% (active).
As for `COCOc1ccc2c(=O)c(C)c(C(=O)N[C@@H](Cc3ccccc3)C(O)C(=O)NCCc3ccc(OC)cc3)oc2c1` (stereo partly drawn), the growth was 117% (inactive).
In the case of `CSc1ccc(C(=O)Nc2ccc3nnn(/C(C#N)=C/c4ccccn4)c3c2)cc1`, the growth was -24.8% (active).

These data come from PubChem BioAssay (NCI).
